Results: PubChem BioAssay (NCATS)
Results filed as inconclusive are left out. Active and inactive are the calls of the source. The call rests on the fitted dose curve; in most records, active means well fitted inhibition curve with a large enough effect; inconclusive means small, poorly fitted or top-dose-only effect; inactive means flat fitted curve, though single readings scatter.

Test system: DIV17
Experiment: qHTS profiling for inhibitors of Plasmodium falciparum proliferation (AID 504749); further: nearly all actives have a fitted effect of over 60% in size
Details: P. falciparum in erythrocytes, SYBR Green DNA, 72 h; series mostly up to 28.7 µM
Method in brief: (§1)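 P. falciparum-infected erythrocytes (0.3% parasitemia, 2.5% hematocrit final) were exposed to compounds for 72 h at 37 C in 5% CO2, then lysed with SYBR Green buffer overnight at room temperature; parasite DNA fluorescence was normalized to artemisinin and DMSO controls.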
Potency means the concentration at half of the fitted maximal effect.

Potency, inactive:
CC(=O)OCC(=O)[C@@]1(O)CCC2C3C[C@H](C)C4=CC(=O)C=CC4(C)C3C(O)CC21C (stereo partly specified)
CC1(C)C2CC[C@]1(C)[C@@H](O)C2
OCC1O[C@H](Oc2ccc(O)cc2)C(O)C(O)C1O (stereo partly specified)
Nc1nc(F)nc2c1ncn2[C@@H]1O[C@H](CO)[C@@H](O)[C@H]1O
CC1OC(OC2CCC3(C)C(CCC4C3CC(O)C3(C)C(C5=CC(=O)OC5)CCC43O)C2)CC(O)C1OC1CC(O)C(OC2CC(O)C(OC3OC(CO)C(O)C(O)C3O)C(C)O2)C(C)O1 (stereo unspecified)
CC1OC(OCC2OC(Oc3c(-c4ccc(OCCO)c(OCCO)c4)oc4cc(OCCO)cc(O)c4c3=O)C(O)C(O)C2O)[C@@H](O)C(O)C1O (stereo partly specified)

Potency, active:
CN[C@H](C)CCC=C(C)C 190 nM

Test system: DIV30
Experiment: as above
Details: P. falciparum in erythrocytes, SYBR Green DNA, 72 h; series mostly up to 28.7 µM
Method in brief: as §1

Potency, active:
CCCCC(=O)OCC(=O)[C@]1(O)Cc2c(O)c3c(c(O)c2[C@H](OC2CC(NC(=O)C(F)(F)F)C(O)C(C)O2)C1)C(=O)c1c(OC)cccc1C3=O (stereo partly specified) 1900 nM
C[C@H]1[C@@H](OC(=O)CCC(=O)O)OC2OC3(C)CC[C@H]4[C@H](C)CC[C@@H]1[C@@]24OO3 (stereo partly specified) 4.3 nM
COc1cc2c(cc1O)CCN[C@@]21CS[C@H]2c3c(OC(C)=O)c(C)c4c(c3C(COC1=O)N1C2C2c3c(cc(C)c(OC)c3O)CC([C@@H]1O)N2C)OCO4 (stereo partly specified) 1.5 nM
C[n+]1c2cc(N)ccc2cc2ccc(N)cc21 1690 nM
CC[C@@]1(O)C[C@H](O[C@H]2C[C@@H](N(C)C)[C@@H](O[C@H]3C[C@@H](O)[C@@H](O[C@H]4CCC(=O)[C@@H](C)O4)[C@@H](C)O3)[C@@H](C)O2)c2c(cc3c(c2O)C(=O)c2c(O)cccc2C3=O)[C@H]1C(=O)OC 953 nM

Potency, inactive:
CCCCCCCCCCCCCCCC(=O)OC[C@H](O)[C@H]1OC[C@@H](O)[C@@H]1O
C[C@H]1OC(OC2C(O)[C@@H](O)C(OC3C(O)[C@@H](O)C(O)O[C@@H]3CO)O[C@@H]2CO)[C@H](O)C(O)C1N[C@H]1C=C(CO)[C@@H](O)[C@H](O)C1O (stereo partly specified)
CCN(CC)CC(=O)Nc1c(C)cc(C)cc1C
CC(=O)N[C@H]1[C@H](O[C@@H]2c3ccc(c(Cl)c3)Oc3cc4cc(c3O[C@@H]3O[C@H](CO)[C@@H](O)[C@H](O)C3C)Oc3ccc(cc3Cl)C[C@H]3NC(=O)[C@@H](N)c5ccc(O)c(c5)Oc5cc(O)cc(c5)[C@H](NC3=O)C(=O)N[C@H]4C(=O)N[C@H]3C(=O)N[C@@H]2C(=O)N[C@@H](C(=O)O)c2cc(O)cc(O[C@H]4O[C@H](CO)[C@@H](O)C(O)[C@@H]4O)c2-c2cc3ccc2O)O[C@H](CO)[C@@H](O)[C@@H]1O (stereo partly specified)
NC(=O)c1ncn(C2OC(CO)C(O)C2O)c1N (stereo unspecified)
CN(C)CC/C=C1\c2ccccc2COc2ccc(CC(=O)O)cc21
CCCC(=O)O[C@]1(C(=O)COC(C)=O)CC[C@H]2C3C[C@H](F)C4=CC(=O)C=CC4(C)[C@@]3(F)[C@@H](O)CC21C (stereo partly specified)
OCCN1CC(O)C(O)C(O)C1CO (stereo unspecified)
CC(CCC(=O)O)C1CCC2C3C(=O)C[C@@H]4CC(=O)CC[C@@]4(C)C3CC(=O)[C@]12C (stereo partly specified)
O=C(OC[C@@H]1O[C@@](O)(COC(=O)c2cccnc2)[C@H](OC(=O)c2cccnc2)[C@H]1OC(=O)c1cccnc1)c1cccnc1
O=[N+]([O-])O[C@H]1CO[C@H]2[C@@H]1OC[C@H]2O
COc1cccc(OC)c1C(=O)NC1C(=O)N2C1SC(C)(C)C2C(=O)O (stereo unspecified)
NC[C@@H]1O[C@H](OC2[C@@H](CO)O[C@@H](OC3[C@H](O)[C@H](N)C[C@H](N)[C@H]3OC3O[C@H](CO)[C@@H](O)[C@H](O)[C@@H]3N)[C@H]2O)C(N)[C@H](O)[C@@H]1O (stereo partly specified)
Cc1ccc(S(=O)(=O)NC(=O)NC(C)Cc2ccccc2)cc1 (stereo unspecified)
OCCOC[C@H]1O[C@H](OCCO)[C@H](OCCO)[C@@H](OCCO)[C@@H]1OCCO (tested in a mixture with another compound)
C[S+](C)CC[C@H](N)C(=O)O
CC[C@@H]1/C=C(\C)C[C@H](C)C[C@H](OC)[C@H]2O[C@@](O)(C(=O)C(=O)N3CCCC[C@H]3C(=O)O[C@H](/C(C)=C/[C@@H]3CC[C@H](Cl)[C@H](OC)C3)[C@H](C)[C@@H](O)CC1=O)[C@H](C)C[C@@H]2OC
NC(=O)C1CC2(NC(=O)NC2=O)c2cc(F)ccc2O1 (stereo unspecified)
CN1[C@@H]2CC[C@@H]1CC(OC(=O)[C@H](CO)c1ccccc1)C2 (stereo partly specified)
